{"source": "ChEMBL document CHEMBL3988442", "about": "“University of Dundee, Small-Polar-MMV Screening Library” (2021)", "system": "Trypanosoma brucei", "assay": "Trypanosoma brucei 72 hour study", "format": "functional, organism-based", "set-up": "scale not given: in the data most compounds retested in dose-response had high values", "note": "Out of some 66,000 compounds screened, about 960 (1.5%) showed an effect of 50% or more. What follows is part of a selection rich in strong results, with near analogues and random picks from the rest.", "data": [{"compound": "Cc1nc(CN2CCCC(NCc3cnc(C(C)(C)C)s3)C2)no1", "note": "(stereo not drawn)", "values": [{"measurement": "Percent Effect", "setting": "30.3 µM, […]", "value": -11.81, "unit": "%"}]}, {"compound": "Cc1nc(CN2CCCC(NCc3ccsc3)C2)no1", "note": "(stereo not drawn)", "values": [{"measurement": "Percent Effect", "setting": "30 µM, 30.03 µM", "value": -22.48, "unit": "%"}]}, {"compound": "Cc1nc(CNC2CCN(Cc3ccccc3)C2)sc1C", "note": "(stereo not drawn)", "values": [{"measurement": "Percent Effect", "setting": "30.3 µM, […]", "value": 100.1, "unit": "%"}]}, {"compound": "Cc1nc(CCNC2CCN(Cc3ccccc3)C2)sc1C", "note": "(stereo not drawn)", "values": [{"measurement": "Percent Effect", "setting": "30.3 µM, […]", "value": -17.04, "unit": "%"}]}, {"compound": "Cc1nc(CN2CCCC(NCc3csc(C(C)(C)C)n3)C2)no1", "note": "(stereo not drawn)", "values": [{"measurement": "Percent Effect", "setting": "30.3 µM, […]", "value": 71.04, "unit": "%"}, {"measurement": "Percent Effect", "setting": "10 mM, 10 mM as filed; unlikely as a test dose", "value": -25.98, "unit": "%"}]}, {"compound": "Cc1nc(CN2CCCC(NCc3ccc(Cl)s3)C2)no1", "note": "(stereo not drawn)", "values": [{"measurement": "Percent Effect", "setting": "30.3 µM, […]", "value": -4.21, "unit": "%"}, {"measurement": "Percent Effect", "setting": "10 mM, 10 mM as filed; unlikely as a test dose", "value": -21.78, "unit": "%"}]}, {"compound": "Cc1nc(CN2CCCC(NCc3nc4ccccc4s3)C2)no1", "note": "(stereo not drawn)", "values": [{"measurement": "Percent Effect", "setting": "30.3 µM, […]", "value": 74.19, "unit": "%"}, {"measurement": "Percent Effect", "setting": "10 mM, 10 mM as filed; unlikely as a test dose", "value": 66.41, "unit": "%"}]}, {"compound": "Cc1nc(CN2CCCC(NCc3cccc4ccccc34)C2)no1", "note": "(stereo not drawn)", "values": [{"measurement": "Percent Effect", "setting": "30.3 µM, […]", "value": -31.57, "unit": "%"}, {"measurement": "Percent Effect", "setting": "10 mM, 10 mM as filed; unlikely as a test dose", "value": -42.23, "unit": "%"}]}, {"compound": "CCc1csc(CNC2CCN(Cc3ccccc3)C2)n1", "note": "(stereo not drawn)", "values": [{"measurement": "Percent Effect", "setting": "30.3 µM, […]", "value": -9.701, "unit": "%"}]}, {"compound": "Nc1cc(N2CCCC(CO)(Cc3ccccc3F)C2)nc(N)n1", "note": "(stereo not drawn)", "values": [{"measurement": "Percent Effect", "setting": "30 µM, 30.03 µM", "value": 15.39, "unit": "%"}]}, {"compound": "CCn1nc2c(cc1=O)CN(Cc1coc(-c3ccccc3)n1)CC2", "values": [{"measurement": "Percent Effect", "setting": "30.3 µM, […]", "value": 3.49, "unit": "%"}]}, {"compound": "CCOCC(=O)N1CCC2(CC1)COCCN2CCN(C)C.O=C(O)C(F)(F)F.O=C(O)C(F)(F)F", "values": [{"measurement": "Percent Effect", "setting": "30.3 µM, […]", "value": -7.88, "unit": "%"}]}, {"compound": "CCCNC(c1ccc(F)cc1)c1cccnc1.Cl.Cl", "note": "(stereo not drawn)", "values": [{"measurement": "Percent Effect", "setting": "30 µM, 30.03 µM", "value": -17.83, "unit": "%"}]}, {"compound": "CN(C)C(=O)c1ccc(C2CCCNC2)nc1.Cl.Cl", "note": "(stereo not drawn)", "values": [{"measurement": "Percent Effect", "setting": "30.3 µM, […]", "value": -34.47, "unit": "%"}]}, {"compound": "Cl.c1nc(CCC2CCCN2)cc(N2CCCCCC2)n1", "note": "(stereo not drawn)", "values": [{"measurement": "Percent Effect", "setting": "30.3 µM, […]", "value": -0.6472, "unit": "%"}]}, {"compound": "COc1ncccc1NC(=O)NCC1CCS(=O)(=O)C1", "note": "(stereo not drawn)", "values": [{"measurement": "Percent Effect", "setting": "30 µM, 30.03 µM", "value": 51.37, "unit": "%"}]}, {"compound": "CCN1CCC(CNC(=O)Nc2cccnc2OC)CC1", "values": [{"measurement": "Percent Effect", "setting": "30.3 µM, […]", "value": 3.244, "unit": "%"}]}, {"compound": "COc1ncccc1NC(=O)NCC1CC1", "values": [{"measurement": "Percent Effect", "setting": "30.3 µM, […]", "value": 14.51, "unit": "%"}]}, {"compound": "CCOc1ccc(C(=O)N2CCCC(n3nc(C)nc3C)C2)cc1", "note": "(stereo not drawn)", "values": [{"measurement": "Percent Effect", "setting": "10 µM", "value": -77.91, "unit": "%"}]}, {"compound": "Cc1nnc(N2CCCC3(CN(c4ccccn4)CCO3)C2)o1.O=C(O)C(F)(F)F", "note": "(stereo not drawn)", "values": [{"measurement": "Percent Effect", "setting": "30.3 µM, […]", "value": 1.863, "unit": "%"}]}, {"compound": "Cc1cc(NCc2cc(C)oc2C(F)(F)F)n2nc(C)cc2n1", "values": [{"measurement": "Percent Effect", "setting": "30 µM, 30.03 µM", "value": 27.35, "unit": "%"}]}, {"compound": "COc1ccccc1C1(CNc2ccc(C(=O)N(C)C)cn2)CC1", "values": [{"measurement": "Percent Effect", "setting": "30 µM, 30.03 µM", "value": -17.01, "unit": "%"}]}, {"compound": "COc1ccccc1C1(CNc2ccnc(C(=O)N(C)C)c2)CC1", "values": [{"measurement": "Percent Effect", "setting": "30 µM, 30.03 µM", "value": 98.99, "unit": "%"}]}, {"compound": "COc1ccccc1C1(CNc2cc(C(=O)N(C)C)ccn2)CC1", "values": [{"measurement": "Percent Effect", "setting": "30 µM, 30.03 µM", "value": -21.75, "unit": "%"}]}, {"compound": "Cc1ccc(CN2CCC3(CC2)C(=O)N(CC(C)C)CCN3C)s1.O=C(O)C(F)(F)F.O=C(O)C(F)(F)F", "values": [{"measurement": "Percent Effect", "setting": "30.3 µM, […]", "value": -75.61, "unit": "%"}]}, {"compound": "CCc1nnsc1C(=O)N1CCCC(n2ccnc2C(C)C)C1", "note": "(stereo not drawn)", "values": [{"measurement": "Percent Effect", "setting": "30.3 µM, […]", "value": -10.58, "unit": "%"}]}, {"compound": "O=C(c1c(O)cc(F)cc1F)N1CCc2cnccc21", "values": [{"measurement": "Percent Effect", "setting": "30 µM, 30.03 µM", "value": -42.5, "unit": "%"}]}, {"compound": "CCC1CN(C)c2ccccc2CN1CCn1cncn1", "note": "(stereo not drawn)", "values": [{"measurement": "Percent Effect", "setting": "30 µM, 30.03 µM", "value": 56.46, "unit": "%"}]}, {"compound": "CCC1(O)CCCN(c2ncnc3c2c(C)nn3C)C1", "note": "(stereo not drawn)", "values": [{"measurement": "Percent Effect", "setting": "30 µM, 30.03 µM", "value": 27.55, "unit": "%"}]}]}
